Source: PubChem (The Scripps Research Institute Molecular Screening Center)
GAA850 FXN act = increases GAA850 frataxin promoter reporter activity; HEK293 lucGAA850 FXN promoter luciferase reporter, 24 h; percent of 10 µM SAHA response; activation, % at 6 µM; actives 0.56% (n = 360,000);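 active = activation above the average of all compounds screened plus 3 SD, cutoff fixed separately per campaign, cut at about 7.5% in these data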
ssDAF12 agonist = activators of S. stercoralis DAF-12 nuclear receptor; HEK293 ssDAF-12/GRIP1 lit1-tk-luc reporter, luminescence; % of 3 µM dafachronic acid response; activation, % at 6.8 µM; actives 1% (n = 370,000); AID 652126;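 active = activation above the mean over all tested compounds plus 3 SD, cut at about 0.9% in these data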
DAX1 inh-1 = inhibits human nuclear receptor DAX1. actives 0.99% (n = 340,000). P51843. AID 504766. HEK293 Gal4-DAX1 luciferase reporter, luminescence. inhibition, % at 6.75 µM;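 active = inhibition above the mean over all tested compounds plus 3 SD, cut at about 4.2% in these data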;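 note: inhibition shows as a rise in luminescence from relieved DAX1 repression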
Target sequence (P51843 207-470 limits assumed): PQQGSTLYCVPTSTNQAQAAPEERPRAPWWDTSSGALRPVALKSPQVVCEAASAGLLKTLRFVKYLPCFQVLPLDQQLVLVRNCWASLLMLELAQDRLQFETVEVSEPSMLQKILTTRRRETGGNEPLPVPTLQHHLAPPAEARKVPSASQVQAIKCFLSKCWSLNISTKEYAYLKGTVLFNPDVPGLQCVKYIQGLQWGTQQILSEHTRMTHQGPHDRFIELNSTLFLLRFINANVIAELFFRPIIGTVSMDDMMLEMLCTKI
hcDAF12 agonist = activators of H. contortus DAF-12 nuclear receptor; HEK293 hcDAF-12 lit1-tk-luc reporter, luminescence; 0% DMSO, 100% Δ7-dafachronic acid; activation, % at 6.8 µM; actives 1.4% (n = 370,000); AID 652067;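 active = activation above the mean of all tested compounds plus 3 SD, cut at about 5.5% in these data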
hgDAF-12 ag = agonists of H. glycines DAF-12 nuclear receptor. activation, % at 6.8 µM. AID 687014. actives 1.8% (n = 370,000). HEK293 GAL4-hgDAF12 UAS-luciferase reporter, agonist luminescence; normalized to butyrate control;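 active = activation above a cutoff set at the mean of all screened compounds plus 3 SD, cut at about 10% in these data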
DAX1 inh-2 = blocks DAX1 repression of SF-1 activated StAR promoter; HEK293T StAR-luciferase reporter, SF-1/DAX-1 repression relief; inhibition, % at 6.8 µM; actives 1.1% (n = 370,000);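 active = inhibition above the mean over all tested compounds plus 3 SD, cut at about 3.6% in these data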;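 note: higher inhibition means more luminescence from relief of DAX-1 repression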
DAX1 inh confirm = NR0B1 (human) inhibition, confirmation. inhibition, % at 6.8 µM. shares compounds with DAX1 inh-2. actives 87% (n = 2,400). HEK293T StAR-promoter luciferase reporter, SF-1/DAX-1 repression;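 active = inhibition above the average of every tested compound plus 3 SD, cut at about 3.8% in these data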;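 note: active compounds raise luminescence by relieving repression of the StAR reporter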
SF1 AF2mut Luc = nonselective inhibitor or artifact in SF-1 mutant DAX1 counter-screen. shares compounds with DAX1 inh-2. inhibition, % at 6.8 µM. HEK293 StAR-luciferase, SF-1 AF2 mutant, luminescence. actives 78% (n = 2,400);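 active = inhibition above the mean of all tested compounds plus 3 SD, cut at about 3% in these data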
LXRb hcDAF ctr = activates human LXR-beta, counter-screen for hcDAF-12 agonists; HEK293 Gal4-LXR tk-luc reporter, luminescence, 24 h; normalized: DMSO 0%, positive control 100%; shares compounds with hcDAF12 agonist; activation, % at 6.8 µM; 3,400 tested, under 10 active;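 active = mean percent activation of the reporter above a cutoff set as the average over tested compounds plus their standard deviation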
Target sequence (P55055 whole entry, looked up, the tested form may be a part): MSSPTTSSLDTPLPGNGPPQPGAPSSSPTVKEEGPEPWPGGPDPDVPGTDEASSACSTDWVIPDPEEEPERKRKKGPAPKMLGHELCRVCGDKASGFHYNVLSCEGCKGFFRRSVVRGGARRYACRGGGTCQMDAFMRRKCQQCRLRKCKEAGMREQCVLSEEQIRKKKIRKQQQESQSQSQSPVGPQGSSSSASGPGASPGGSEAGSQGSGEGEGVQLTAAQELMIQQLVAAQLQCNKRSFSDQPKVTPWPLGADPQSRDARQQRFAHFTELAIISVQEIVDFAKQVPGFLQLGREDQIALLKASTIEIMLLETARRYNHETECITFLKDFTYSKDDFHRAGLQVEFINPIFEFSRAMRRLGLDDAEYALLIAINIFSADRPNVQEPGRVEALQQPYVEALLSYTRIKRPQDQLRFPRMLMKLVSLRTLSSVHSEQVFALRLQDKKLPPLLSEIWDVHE
hcDAF12 ag = hcDAF-12 agonism, confirmation assay; shares compounds with hcDAF12 agonist; HEK293 hcDAF-12 lit1-tk-luc reporter, luminescence; % of Δ7-dafachronic acid response; activation, % at 6.8 µM; actives 61% (n = 3,400); AID 743032;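 active = mean activation across triplicate tests above the threshold derived from the earlier primary screen, cut at about 5.5% in these data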
hgDAF12 ag = confirmation of H. glycines DAF-12 agonists; shares compounds with hgDAF-12 ag; HEK293 GAL4-hgDAF12 luciferase reporter, agonist mode; percent of butyrate response; activation, % at 6.8 µM; actives 80% (n = 3,300);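 active = mean activation over triplicate wells above the hit cutoff derived from the earlier primary screen, cut at about 11% in these data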
LXR ag 2 = counter-screen for DAF-12 agonists: agonists of human LXR-beta; shares compounds with hgDAF-12 ag; activation, % at 6.8 µM; AID 743051; HEK293 Gal4-LXR luciferase reporter, 24 h; 3,300 tested, under 10 active;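 active = mean activation of the triplicate above a set limit carried over from the primary screen, none filed active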
Hits are given with their value; i = inactive; nt = not tested or not shown. Rows were chosen to be rich in hits. Some 4.5% of all compounds tested hit in one or more screens of this group.

SMILES	GAA850 FXN act	ssDAF12 agonist	DAX1 inh-1	hcDAF12 agonist	hgDAF-12 ag	DAX1 inh-2	DAX1 inh confirm	SF1 AF2mut Luc	LXRb hcDAF ctr	hcDAF12 ag	hgDAF12 ag	LXR ag 2
O=C(Nc1ccccc1Cl)c1ccc2c(=O)n3c(nc2c1)CCC3	i	i	i	i	15	12	8.8	5.0	nt	nt	14	i
O=C(Nc1ccc2c(c1)CCC2)c1ccccc1F	i	i	i	15	20	6.7	14	7.2	i	12	21	i
COc1ccc(S(=O)(=O)N(C)C[C@@H]2Oc3c(NC(=O)Nc4ccccc4)cccc3C(=O)N([C@@H](C)CO)C[C@H]2C)cc1	nt	i	nt	i	i	nt	nt	nt	nt	nt	nt	nt
N/C(=N\OC(=O)c1cccc2ccccc12)c1cccnc1	i	1.6	i	12	14	i	nt	nt	i	9.0	12	i
Cn1c(=NC(=O)c2ccco2)sc2ccccc21	i	4.0	i	19.9	21.1	7.1	8.1	4.9	i	15.7	20.0	i
O=c1c2ccccc2n(Cc2ccno2)n1[C@@H](Cc1ccccc1)Cn1cc(C2CCCC2)nn1	nt	i	nt	i	i	i	nt	nt	nt	nt	nt	nt
C[C@H](O)[C@@H]1CN2CCc3c([nH]c4cccc(-c5ccccc5)c34)[C@@H]2C[C@@H]1N(C)C(=O)Nc1ccccc1	nt	i	nt	i	i	i	nt	nt	nt	nt	nt	nt
COc1ccccc1/C=C/C(=O)Nc1ccc2c(c1)CCC2	i	1.4	i	6.7	16	5.2	7.7	7.5	i	6.6	19	i
Cc1ccc(C(C#N)=Cc2ccc3c(c2)OCO3)cc1	i	i	i	i	18	6.8	11	5.0	nt	nt	21	i
N/C(=N\OC(=O)COc1ccc(Cl)cc1Cl)c1ccccn1	i	i	i	6.4	15.6	5.3	18.5	7.2	nt	nt	15.3	i
ON=C(CCc1ccccc1)c1ccccc1	i	i	nt	7.0	15	5.1	12	6.7	i	5.8	16	i
C[C@H](O)[C@@H]1C(=O)N2CCc3c([nH]c4cccc(-c5ccccc5)c34)[C@@H]2C[C@@H]1N(C)C(=O)c1ccco1	nt	i	nt	i	i	i	nt	nt	nt	nt	nt	nt
Clc1ccc(OCCCCN2CCc3ccccc3C2)cc1	i	i	i	10.3	i	i	nt	nt	i	i	nt	nt
CCC(C)c1ccccc1NC(=O)CN(C)CCOc1ccc(Cl)cc1 (configuration not stated)	i	i	i	9.2	i	i	nt	nt	i	i	nt	nt
COc1ccc(OC)c(S(=O)(=O)n2c(CN3CCOCC3)nc3ccccc32)c1	nt	i	nt	i	i	i	nt	nt	nt	nt	nt	nt
Cn1nnc2cc(NC(=O)Nc3ccccc3F)ccc21	i	i	i	i	15	7.4	9.8	4.4	nt	nt	14	i
O=[N+]([O-])c1ccc(COc2ccc(CN3CCCC3)cc2)cc1	i	i	i	i	15	4.8	6.9	5.6	nt	nt	13	i
O=C(CSC(=S)N1CCCC1)c1ccccc1	i	i	i	i	18	9.6	9.5	7.4	nt	nt	14	i
N#Cc1cccc(Cn2ccc3ccc(-c4ccc5ccn(Cc6cccc(C#N)c6)c5c4)cc32)c1	nt	i	nt	i	i	i	nt	nt	nt	nt	nt	nt
O=c1c2c(nc3cc(-c4cccc(Cl)c4)[nH]n13)CCC2	i	i	i	i	14.7	5.5	16.3	6.7	nt	nt	14.1	i
Brc1ccc2nc(-c3c[nH]c4ccccc34)cn2c1	i	i	6.2	11	22	8.8	18	8.5	i	9.6	21	i
CCOc1ccc(Cn2nnc(C(=O)NCCc3ccc(Cl)cc3)c2N)cc1	i	i	i	i	i	i	nt	nt	nt	nt	nt	nt
CC(=O)N1CCCN(S(=O)(=O)c2ccc3c(c2)c(=O)n(C)c(=O)n3C)CC1	nt	i	nt	i	i	i	nt	nt	nt	nt	nt	nt
CCCCNC(=O)C[C@@H]1C(=O)N(CCc2ccc(Cl)cc2)/C2=C/CCCCC[C@@]21C(=O)OCC	nt	i	nt	i	i	i	nt	nt	nt	nt	nt	nt
CCc1cn(C2CC(O)C(CO)O2)c(=O)[nH]c1=O (configuration not stated)	i	i	i	i	i	i	nt	nt	nt	nt	nt	nt
SMILES	GAA850 FXN act	ssDAF12 agonist	DAX1 inh-1	hcDAF12 agonist	hgDAF-12 ag	DAX1 inh-2	DAX1 inh confirm	SF1 AF2mut Luc	LXRb hcDAF ctr	hcDAF12 ag	hgDAF12 ag	LXR ag 2
CCOc1ccc(/C=N/Nc2ccc(Cl)nn2)c(O)c1	i	i	i	i	i	i	nt	nt	nt	nt	nt	nt
Cc1ccc(N/C=C/C(=O)c2cccs2)cc1C	i	2.6	nt	21	30	6.7	18	6.0	i	25	18	i
COc1ccc(OCc2cc(C(=O)N(C)C3CCOC3)no2)c(Cl)c1 (configuration not stated)	i	i	i	i	i	i	nt	nt	nt	nt	nt	nt
O=C(NCCc1c[nH]c2ccccc12)OCc1cn(Cc2ccc(F)cc2F)nn1	nt	i	nt	i	i	i	nt	nt	nt	nt	nt	nt
COc1ccc(C(=O)Nc2nnc(SCC(=O)Nc3ccc(NC(C)=O)cc3)s2)c(OC)c1	i	i	9.3	8.7	14	13	14	7.2	i	7.6	19	i
COc1ccc(-c2nnc(SCC(C)C)o2)cc1	i	i	i	i	22.6	4.8	8.2	3.4	nt	nt	22.1	i
CCCCCCCCN1C(=O)[C@H](CC(=O)N2CCOCC2)C[C@@]2(C(=O)OCC)CCCC=C12	nt	i	nt	i	i	i	nt	nt	nt	nt	nt	nt
CCOC(=O)N1CCN(C(=O)C[C@H]2C[C@@]3(C(=O)OC)C(=C[C@H](C(C)(C)C)O[C@@H]3C)N(Cc3ccco3)C2=O)CC1	nt	i	nt	i	i	i	nt	nt	nt	nt	nt	nt
COc1cccc(NC2SC(=O)N(c3ccccc3)C2=O)c1 (configuration not stated)	i	i	i	7.1	13.8	5.5	nt	nt	i	i	10.9	i
Cc1ccc(NP(=O)(c2ccc(N(C)C)cc2NC(=O)c2cccs2)N2CCOCC2)cc1 (configuration not stated)	i	1.5	i	8.4	i	i	nt	nt	i	i	nt	nt
CCOC(=O)C1=NOC(C(=O)NCc2ccccc2)(C(=O)c2ccc(OC)cc2)C1 (configuration not stated)	nt	i	nt	i	i	i	nt	nt	nt	nt	nt	nt
C(=C\c1ccccc1)/C=N/Nc1nc2ccccc2s1	i	2.2	5.7	16	19	5.3	14	11	i	9.6	20	i
CCNC(=S)NNC(=O)c1cc(-c2ccc(OCC)cc2)nc2ccccc12	i	1.3	i	9.0	16	7.7	17	8.6	i	12	25	i
COC(=O)c1cc(NC(=O)NC2CCCCN(Cc3ccc(Cl)cc3)C2=O)cc(C(=O)OC)c1 (configuration not stated)	nt	i	nt	i	i	i	nt	nt	nt	nt	nt	nt
CC(C)C[C@H](NC(=O)c1ccc(Cl)cc1Cl)C(=O)N1CCC[C@H]1C(=O)NCc1ccccc1	nt	i	nt	i	i	i	nt	nt	nt	nt	nt	nt
